NS1 function inh = blocks influenza NS1 protein function; Potency, µM (top dose mostly 46.1 µM), for inactives: at the top dose activity, positive = more growth; 270,000 compounds, 0.4% hits; calls by dose curve; note: actives are rising curves; nearly all actives have a fitted effect of over 50% in size
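S. cerevisiae expressing influenza A NS1, grown in glucose, washed, then diluted 1:100 into pH 6.0 -URA galactose medium with 23 nl compound. Growth recovery read as OD600; NS1-free strain serves as control.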
HCV inhibitor = inhibitors of hepatitis C virus infection | Huh7.5.1 HCVcc-Cre infection, luciferase reporter, 44 h | Potency, µM (series often up to 41.8 µM), inactives show at the highest dose activity change, negative = inhibition, usual class: inhibitors | 340,000 compounds, 3.4% hits; note: % is set by controls: 0 for no effect and ±100 for the full control effect
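Luciferase read-out (15 sec integration) after a 15 min room-temperature substrate step quantifies HCVcc-Cre infection. Cells, 1,000 per well, had compound added 4 h post-plating, then virus at ~0.5 moi, and were cultured 44 h.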
Pf growth 96h = P. falciparum growth inhibition at 96 hour, primary screen for plastid delayed-death inhibitors; P. falciparum luciferase reporter growth, 96 h; 320,000 compounds, 6.9% hits; Potency, µM (doses to about 28.7 µM), for inactives: at the top dose activity change, negative = inhibition, usual class: inhibitors; AID 504834; note: % is set by controls: 0 for no effect and ±100 for the full control effect
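Plates of compound plus infected erythrocytes (2% hematocrit, 0.05% parasitemia final) incubate 96 hours, 37 C, 5% CO2. Detection reagent added; reduced luminescence from the parasites' luciferase reporter flags inhibition.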
Vaccinia Venus = vaccinia inhibition (Venus reporter). AID 720580. 330,000 compounds, 0.46% hits. Potency, µM (top dose mostly 36.5 µM), inactives show at the top dose activity change, negative = inhibition, actives largely listed as inhibitors. Vaccinia virus Venus reporter expression, fluorescence; calls by dose curve; tested in A549 cells; note: % is set by controls: 0 for no effect and ±100 for the full control effect; nearly all actives have a fitted effect of over 30% in size
VACV mCherry inh = inhibitors of vaccinia virus infection (mCherry reporter signal) | Vaccinia virus mCherry reporter infection, fluorescence | 310,000 compounds, 0.63% hits | Potency, µM (doses to about 36.5 µM), for the others: at the top dose activity change, negative = inhibition, most hits filed as inhibitors; calls by dose curve; tested in A549 cells; note: % is set by controls: 0 for no effect and ±100 for the full control effect; nearly all actives have a fitted effect of over 35% in size
Pf growth 48h = P. falciparum growth inhibition at 48 hours (one generation); P. falciparum luciferase growth in erythrocytes, 48 h; 310,000 compounds, 5.9% hits; Potency, µM (highest dose often 28.7 µM), for the others: at the top dose activity change, negative = inhibition, usual class: inhibitors; note: % is set by controls: 0 for no effect and ±100 for the full control effect
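Luminescence readout; reporter = integrated firefly luciferase in P. falciparum. RBC culture at 2% hematocrit, 0.1% parasitemia final, 37 C/5% CO2; decreased signal taken as growth inhibition.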
Starred values were filed as active, the others as inactive; i = inactive; ? = inconclusive; . = no result shown; [ ] = remark or other dose. Only some compounds are listed: those with a hit (about 11% of all), similar ones and a draw of the others. Unless noted, calls come from the whole dose curve; as a rule, active = well fitted inhibition curve with a large enough effect; inconclusive = small, poorly fitted or top-dose-only effect, or another doubt; inactive = no such curve, though single readings can be large or run the other way. Potency is the fitted concentration of half-maximal effect.

SMILES	NS1 function inh	HCV inhibitor	Pf growth 96h	Vaccinia Venus	VACV mCherry inh	Pf growth 48h
Cc1ccccc1NS(=O)(=O)c1ccc2[nH]cc(C(=O)NCCc3ccccc3)c(=O)c2c1	.	.	?	-9.9%	-9.3%	14.7µM*
CNCCCCOc1ccccc1Cc1ccccc1	.	.	16.9µM*	.	.	13.5µM*
CCOC(=O)C1CCN(C(=O)CCc2c(C)nc3c(-c4ccc(F)cc4)c(C)nn3c2C)CC1	5.6%	12.0%	10.4µM*	-13.1%	?	.
C=CCN1C(=Nc2cccnc2)SCC1(O)c1ccc(C)cc1 (stereo not given)	-68.0%	.	16.1%	.	.	3.29µM*
CC1CCCCN1S(=O)(=O)c1ccc(C(=O)Nc2nnc(-c3ccncc3)o2)cc1 (stereo not given)	.	-17.6%	?	-18.1%	-19.3%	?
O=C(Nc1nc(-c2cc(Cl)sc2Cl)cs1)c1ccc(Br)s1	3.3%	?	-2.7%	-18.0%	-15.9%	.
Cn1cccc1CNC(=S)Nc1ccccc1Cl	.	1.6%	?	-10.8%	-6.5%	-7.0%
COc1cccc(OCC(=O)NC2CC(=O)N(c3ccc4c(c3)OCCO4)C2)c1 (stereo not given)	.	.	.	-8.5%	-13.4%	.
CCN(Cc1ccccc1)C(c1ccc(C)cc1)c1nnnn1C(C)(C)CC (stereo not given)	0.8%	10µM*	136.6%	-14.7%	-21.2%	13.1µM*
Cn1c(-c2ccccc2)cnc1NCc1ccc(F)cc1	2.5%	-2.6%	6.1%	.	.	55.1%
CCC(C(=O)Nc1nnc(-c2ccco2)s1)c1ccccc1 (stereo not given)	-1.8%	12.4%	11.7µM*	-10.6%	.	2.6%
Oc1ccc(Cl)cc1-c1cc(-c2ccccc2)n[nH]1	-79.4%	10µM*	-28.7%	?	?	7.38µM*
Cc1cc(-n2c(C)cc(C(=O)CSc3ncnc4ccccc34)c2C)no1	-9.0%	2.82µM*	?	.	.	11.8%
CC(C)NS(=O)(=O)c1ccc(NC(=S)NC(=O)c2ccc(-c3ccccc3)cc2)cc1	1.0%	?	2.62µM*	.	.	6.57µM*
CCOc1cc(C2C(C#N)=C(N)OC(C)=C2C(C)=O)cc(Br)c1O (stereo not given)	-9.0%	-21.3%	?	-15.1%	i	-4.4%
CCc1cccc(C)c1NS(=O)(=O)c1c(C(=O)N2CCC(C)CC2)c(C)n(C)c1C	.	.	.	-14.6%	i	.
Cc1ccc(-c2nc(C)sc2CC(=O)Nc2nnc(C)s2)cc1	-6.6%	13.8%	?	-8.0%	-12.8%	?
COc1ccc(S(=O)(=O)Nc2nnc(CC(C)(C)C)s2)cc1	2.3%	25.3%	25.0%	2.1%	3.7%	-2.0%
COC(CN(C(=O)CCl)C(C(=O)NC1CCCCC1)c1ccc(Cl)cc1)OC (stereo not given)	2.9%	-7.6%	2.94µM*	-12.6%	i	?
CC(=O)c1sc(N/N=C\c2ccccc2O)nc1C	-2.9%	-23.0%	269.1%	-26.1%	5.01µM*	-1.5%
CC(C)(C)n1nnnc1C(c1cccnc1)N(Cc1ccccc1)Cc1cccs1 (stereo not given)	-58.8%	?	0.165µM*	-18.9%	-31.3%	0.828µM*
C=CCN1C(=O)[C@@H]2Cc3c([nH]c4ccccc34)C(c3cc(OC)c(OC)c(OC)c3)N2C1=S (stereo not given in full)	0.6%	-25.0%	?	.	.	8.28µM*
CCc1cc2c(=O)c(-c3ccc4c(c3)OCCO4)coc2cc1OS(C)(=O)=O	12.4%	11.2µM*	26.9%	?	?	68.0%
CCc1ccc(/C=C2\SC(=S)N(CCC(=O)NC3=NCCS3)C2=O)cc1	.	.	6.0%	.	.	-4.5%
COc1ccc(C(=O)/C=C/C(=O)N(CC(=O)NC2CCCCC2)Cc2ccccc2OC)c(O)c1	1.4%	?	?	-24.0%	?	9.28µM*
SMILES	NS1 function inh	HCV inhibitor	Pf growth 96h	Vaccinia Venus	VACV mCherry inh	Pf growth 48h
CC(C)(C)NC(=S)N/N=C\c1ccc(-c2ccc([N+](=O)[O-])cc2)o1	6.2%	-19.4%	3.7µM*	-1.8%	-3.1%	?
CCn1nnc(NC(=O)c2ccc(C(C)(C)C)cc2)n1	-75.8%	-2.0%	9.6%[5.75 µM]	.	.	2.94µM*
CC1COc2ccccc2N1C(=O)c1ccc(Cl)cc1 (stereo not given)	-5.1%	0.6%	32.4%	-12.6%	-12.1%	7.9%
COc1ccccc1CNS(=O)(=O)c1ccc2c(c1)N(C(C)=O)CC(C)S2 (stereo not given)	-14.3%	-15.2%	53.7%	-12.3%	-19.9%	-20.1%
COc1ccc(S(=O)(=O)N2CCN(C3CCCCCCC3)CC2)cc1	3.2%	-4.1%	-3.9%	-21.1%	-3.1%	17.5%
CCOc1ccccc1CN1CCC(Oc2cccc(C(=O)NCCOC)c2)CC1	2.3%	-3.7%	24.9%	-4.6%	i	?
COc1ccc2c(c1)CCc1c(C(=O)N3CCCc4ccccc43)noc1-2	-17.6%	?	9.7%	.	.	6.57µM*
CCN(CC)CCCCN1c2ccccc2Sc2ccccc21	-0.3%	?	-3.1%	?	-28.3%	?
COc1cc(NC(=O)C2CCCN(c3ncnc4c3nc3n4CCCCC3)C2)cc(OC)c1OC (stereo not given)	-9.2%	-24.2%	13.1µM*	-27.3%	i	?
COC(=O)c1ccc(C2NC(=S)N(c3ccccc3)C(C)=C2C(=O)Nc2ccccc2OC)cc1 (stereo not given)	-5.9%	?	.	.	.	13.1µM*
NNC(=O)CN1CCCc2ccccc21	.	14.2%	333.3%	-13.9%	-20.7%	294.6%
CCN(CCCCCN(C)C)Cc1cc2ccccc2o1	?	?	5.22µM*	-13.3%	-22.0%	10.4µM*
CCNC(=O)O/N=C(\C)c1sc(-c2ccccc2)nc1C	0.3%	11.2µM*	?	-15.4%	-7.4%	16.8%
CC1CCCCC12NC(=O)N(CC(=O)N1CCN(S(=O)(=O)/C=C/c3ccccc3)CC1)C2=O (stereo not given)	.	9.8%	?	.	.	10.4µM*
COc1cccc(C2=NOC(C(=O)NCc3ccco3)C2)c1 (stereo not given)	-9.5%	18.7%	?	-24.1%	-12.3%	-5.9%
CC(C)CCN1C(=O)c2ccc(C(=O)NCC3CCCO3)cc2C1=O (stereo not given)	2.5%	16.9%	4.15µM*	-18.0%	.	1.7%
O=C(CSc1nc(-c2ccco2)nc2cc(=O)[nH]n12)Nc1ccccc1Cl	.	.	.	-5.5%	-9.7%	.
C=CCN1C(c2cccc(C(F)(F)F)c2)=CS/C1=C(\C#N)c1nnc(N2CCOCC2)n1-c1ccccc1	.	.	.	-24.8%	-3.3%	.
CCOc1ccc(Cc2nnc(SCC(=O)Nc3ccc(OC)cc3)n(N)c2=O)cc1	.	?	?	-22.2%	-24.6%	?
CS(=O)(=O)Nc1ccc(-c2ccc(/C=C3\SC(N)=NC3=O)o2)cc1	6.2%	14.4%	3.29µM*	44.9%	i	-23.0%

Compound activity deposited in PubChem BioAssay by National Center for Advancing Translational Sciences (NCATS).
